Several values for one entry are separate records, joined by “and”; a condition that tells them apart may be missing. Equal values may be shown once. Results filed as inconclusive are left out. The source holds several records for some structures; these can differ, active in one and inactive in another. Activity calls are given as the source filed them. Rule for the calls: active = hit-call score of the fitted dose curve at least 0.9, where 1 is the maximum; inconclusive = response in the unintended direction; inactive = score below 0.9.
What follows are compounds tested against human Thyroid hormone Receptor alpha (TRa), THRA (gene 7067) (UniProt P10827) (assay: ATG_hTRa_XSP2: Attagene TRANS-FACTORIAL Multi-Species (XSP2) HepG2 Assay for human Thyroid hormone Receptor alpha (TRa) (AID 2283838)).
Method in brief: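 Gain-of-signal in reporter mRNA, relative to DMSO, after 24 h dosing of transfected HepG2; quantitation by RT-PCR fragment analysis on capillary electrophoresis.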

Chain of human Thyroid hormone Receptor alpha (TRa), THRA (gene 7067) (P10827 whole entry, looked up, the tested form may be a part): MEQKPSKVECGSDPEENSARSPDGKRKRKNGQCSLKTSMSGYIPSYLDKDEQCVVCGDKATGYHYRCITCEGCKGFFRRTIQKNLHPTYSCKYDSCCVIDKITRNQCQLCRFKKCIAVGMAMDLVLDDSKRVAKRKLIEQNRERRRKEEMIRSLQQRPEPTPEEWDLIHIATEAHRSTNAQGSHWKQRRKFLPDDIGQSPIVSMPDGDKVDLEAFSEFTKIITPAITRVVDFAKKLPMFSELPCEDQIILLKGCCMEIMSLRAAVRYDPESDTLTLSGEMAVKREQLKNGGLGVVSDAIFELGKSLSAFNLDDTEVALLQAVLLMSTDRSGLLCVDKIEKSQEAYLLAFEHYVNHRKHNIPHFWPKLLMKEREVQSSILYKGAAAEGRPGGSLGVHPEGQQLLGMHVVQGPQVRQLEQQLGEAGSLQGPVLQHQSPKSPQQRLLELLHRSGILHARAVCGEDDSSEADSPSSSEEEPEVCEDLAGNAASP

Compound | outcome
O=c1c(-c2ccc(O)cc2)coc2cc(O)cc(O)c12 | inactive
CC1(C)NC(=O)N(c2ccc([N+](=O)[O-])c(C(F)(F)F)c2)C1=O | inactive
CC(C)(c1cc(Br)c(O)c(Br)c1)c1cc(Br)c(O)c(Br)c1 | inactive

Each compound was assayed against frog Thyroid hormone Receptor alpha (TRa), thra-a (gene 397942) (UniProt P15204) (assay: ATG_frTRa_XSP2: Attagene TRANS-FACTORIAL Multi-Species (XSP2) HepG2 Assay for frog Thyroid hormone Receptor alpha (TRa) (AID 2283839);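 for AC50: AC50 reflects induction of frog TRa-driven reporter mRNA above DMSO baseline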).
Method in brief: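 Frog thyroid receptor alpha was tested as an exogenous NR-Gal4 fusion in transiently transfected HepG2 cells. After 24 h chemical treatment, reporter mRNA induction was quantified by RT-PCR and capillary electrophoresis, with gain-of-signal analysed relative to DMSO.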

Chain of frog Thyroid hormone Receptor alpha (TRa), thra-a (gene 397942) (P15204 whole entry, looked up, the tested form may be a part): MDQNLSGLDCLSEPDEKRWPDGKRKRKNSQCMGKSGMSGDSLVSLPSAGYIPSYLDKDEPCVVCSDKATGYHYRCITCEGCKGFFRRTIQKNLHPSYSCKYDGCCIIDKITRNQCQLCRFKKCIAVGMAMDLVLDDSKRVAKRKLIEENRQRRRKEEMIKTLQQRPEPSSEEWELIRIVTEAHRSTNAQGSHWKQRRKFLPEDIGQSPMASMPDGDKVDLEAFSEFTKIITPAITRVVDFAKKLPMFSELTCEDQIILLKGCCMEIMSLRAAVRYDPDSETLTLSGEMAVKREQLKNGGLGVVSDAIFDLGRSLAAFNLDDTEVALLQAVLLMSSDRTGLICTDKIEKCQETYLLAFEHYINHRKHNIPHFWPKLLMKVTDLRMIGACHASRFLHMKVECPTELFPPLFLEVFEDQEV

Compound | outcome | AC50
C[C@]12CC[C@@H]3c4ccc(O)cc4CC[C@H]3[C@@H]1CCC2=O | inactive | –
O=C(O)Cc1cc(I)c(Oc2ccc(O)c(I)c2)c(I)c1 | – | 0.519 nM (active) and 0.826 nM (active)
Cc1c2ccccc2c(C)c2c1ccc1ccccc12 | inactive | –
O=c1c(-c2ccc(O)cc2)coc2cc(O)cc(O)c12 | inactive | –
CC1(C)NC(=O)N(c2ccc([N+](=O)[O-])c(C(F)(F)F)c2)C1=O | inactive | 66.4 µM (active)
CC(C)(c1cc(Br)c(O)c(Br)c1)c1cc(Br)c(O)c(Br)c1 | – | 5.76 µM (active)

What follows are compounds tested against human Thyroid hormone Receptor beta (TRb), THRB (gene 7068) (UniProt P10828) (assay: ATG_hTRb_XSP2: Attagene TRANS-FACTORIAL Multi-Species (XSP2) HepG2 Assay for human Thyroid hormone Receptor beta (TRb) (AID 2283840);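 note: actives raise reporter mRNA so potency reflects agonist-like gain of signal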).
Protocol: ATG_XSP2_multi-species_TRANS is a cell-based, multiplexed assay created by modifying the existing Attagene TRANS-FACTORIAL system to include a panel of nuclear receptors from some or all the following species: human (Homo sapiens), mouse (Mus musculus), frog (Xenopus laevis), zebrafish (Danio rerio), chicken (Gallus gallus), and turtle (Chrysemys picta). The ECOTOX-FACTORIAL format uses HepG2, a human liver cell line, with measurements taken at 24 hours after chemical dosing in a 24-well plate. Xsp2 included 3 nM 6-alpha-fluorotestosterone and 1.5 nM norgestrel to stimulate the androgen receptor.ATG_hTRb_XSP2 is one of 29 assay components measured or calculated from the ATG_XSP2_multi-species_TRANS assay. It is designed to make measurements of mRNA induction, a form of inducible reporter, as detected with fluorescence intensity signals by Reverse transcription polymerase chain reaction (RT-PCR) and Capillary electrophoresis technology.The assay endpoint ATG_hTRb_XSP2 was analyzed in the positive analysis fitting direction relative to DMSO as the negative control and baseline of activity. Using a type of inducible reporter, measures of mRNA for gain-of-signal activity can be used to understand the reporter gene at the transcription factor-level as they relate to the gene TR. Furthermore, this assay endpoint can be referred to as a primary readout, because this assay has produced multiple assay endpoints where this one serves a reporter gene function. To generalize the intended target to other relatable targets, this assay endpoint is annotated to the nuclear receptor intended target family, where the subfamily is non-steroidal.
Human liver HepG2 cells are transiently transfected with multiple reporter transcription units (MRTUs) in 6-well plates using FuGene 6 reagent (Roche; 3 ml FuGene/1 mg DNA). The MRTU constructs are regulated by a cis-regulating element (promoter). […] A major difference between the CIS and TRANS system is that in CIS activities of endogenous TFs are measured, whereas the TRANS assay evaluates changes in activities of exogenous, chimeric NR-Gal4 proteins. […] At the end of 24 hour incubation, total RNA was isolated using TriZol reagent (Invitrogen). The isolated RNA is then reverse-transcribed using oligo(dT) primer and Mo-MLV reverse transcriptase (Invitrogen) with DNAse I (Ambion) treatment for 30 min. […] The fragments were purified using Qiaquick PCR columns (Qiagen), analyzed on an ABI 3130xL genetic analyzer (Applied Biosystems) with peak positions identified by using a set of X-rhodamine (ROX)-labeled MapMarker1000 molecular weight standards (BioVentures). […]

Chain of human Thyroid hormone Receptor beta (TRb), THRB (gene 7068) (P10828 whole entry, looked up): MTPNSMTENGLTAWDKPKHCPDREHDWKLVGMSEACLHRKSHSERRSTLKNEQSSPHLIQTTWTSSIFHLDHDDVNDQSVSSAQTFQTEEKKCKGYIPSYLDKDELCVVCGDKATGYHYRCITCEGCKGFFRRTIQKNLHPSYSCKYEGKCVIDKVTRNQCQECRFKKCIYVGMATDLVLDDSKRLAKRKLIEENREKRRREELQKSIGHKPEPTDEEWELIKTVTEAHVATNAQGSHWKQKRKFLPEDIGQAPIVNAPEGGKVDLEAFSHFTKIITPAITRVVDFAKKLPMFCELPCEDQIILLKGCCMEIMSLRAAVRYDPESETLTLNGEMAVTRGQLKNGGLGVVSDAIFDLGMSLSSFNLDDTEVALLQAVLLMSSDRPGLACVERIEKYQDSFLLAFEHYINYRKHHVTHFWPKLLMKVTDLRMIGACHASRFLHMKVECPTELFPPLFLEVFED

Compound | outcome | AC50
O=c1c(-c2ccc(O)cc2)coc2cc(O)cc(O)c12 | inactive | –
CC1(C)NC(=O)N(c2ccc([N+](=O)[O-])c(C(F)(F)F)c2)C1=O | inactive | 148 µM (active)
CC(C)(c1cc(Br)c(O)c(Br)c1)c1cc(Br)c(O)c(Br)c1 | inactive | –

These compounds were tested on Sodium/Iodide Symporter (NIS), SLC5A5 (gene 6528) (assay: CPHEA_Stoker_NIS_Inhibition_RAIU: CPHEA's Radioactive Iodide Uptake (RAIU) Assay for Sodium/Iodide Symporter (NIS) Inhibition, Stoker and Laws Labs (AID 2283841)).
Method in brief: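 Iodide uptake through human NIS is measured in an engineered HEK293T line. Cells take up 125I (329pM final) for 2 hours at room temperature alongside chemicals at 0.001–100uM. Retained radioactivity is counted, and the signal is expressed against DMSO controls.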

Compound | outcome | AC50
COc1cc(C(=O)NC2CCN(C)CC2)ccc1Nc1ncc2c(n1)N(C1CCCC1)CC(F)(F)C(=O)N2C | inactive | –
CN1C(=O)N(c2ccccc2Br)Cc2cnc(Nc3ccc4c(c3)OCC(CO)O4)nc21 (centres undefined) | inactive | –
O=C(Nc1ccc(Cl)cc1)Nc1ccc(Cl)c(Cl)c1 | inactive | –
CN(C)C(=O)C1(N2CCCCC2)CCN(CC[C@@]2(c3ccc(Cl)c(Cl)c3)CN(C(=O)c3ccccc3)CCO2)CC1 | inactive | –
CC(C)(C)c1cc(/C=C2\SC(N)=NC2=O)cc(C(C)(C)C)c1O | inactive | –
O=C(O)Cc1cc(I)c(Oc2ccc(O)c(I)c2)c(I)c1 | – | 88.5 µM (active)
Cc1cc2c(cc1C(F)(F)F)N(C(=O)Nc1ccc(Oc3cccnc3C)nc1)CC2 | inactive | –
CC(C)(C)c1csc(-c2cc3cc(OCc4ccccc4CC(=O)O)ccc3o2)n1 | – | 50 µM (active)
CCCCCCCCOC(=O)c1cc(O)c(O)c(O)c1 | inactive | –
CCOC(=O)O[C@H](C)OC(=O)c1ccc2c(c1)cc(C(=O)NC1CCN(C(C)C)CC1)n2Cc1cc(-c2ccc(Cl)s2)on1 | inactive | –
O=C1c2ccccc2C(=O)N1CCc1noc(-c2ccc(CN3CCCCCC3)s2)n1 | inactive | –
Cc1c2ccccc2c(C)c2c1ccc1ccccc12 | inactive | –
CN(C[C@@H](CC[N+]12CCC(C3CCCCC3)(CC1)CC2)c1ccc(Cl)c(Cl)c1)C(=O)c1cc(C(F)(F)F)cc(C(F)(F)F)c1 | – | 66.3 µM (active)
NCc1cccc(C2CCN(C(=O)c3ccc(C#Cc4ccccc4F)o3)CC2)c1 | inactive | –
Clc1cc(Cl)c2c(c1)N=C1CCCCCN1C2 | inactive | –
O=c1[nH]sc2ccccc12 | inactive | –
CCN(CC)C(=O)c1cc(S(=O)(=O)Cc2ccccc2)c(N2CCC(c3ccccc3)CC2)cc1N(CC)CCN(C)C | inactive | –
CC(C)(c1cc(Br)c(O)c(Br)c1)c1cc(Br)c(O)c(Br)c1 | – | 82.4 µM (active)
CN(C)c1ccc(C(=C2C=CC(=[N+](C)C)C=C2)c2ccc(N(C)C)cc2)cc1 | – | 17.4 µM (active)
CC/C(=C(/CC)c1ccc(O)cc1)c1ccc(O)cc1 | inactive | –
Clc1ccccc1C(c1ccccc1)(c1ccccc1)n1ccnc1 | – | 50 µM (active)
CC(=O)N1CCN(c2ccc(OC[C@H]3CO[C@](Cn4ccnc4)(c4ccc(Cl)cc4Cl)O3)cc2)CC1 | – | 50 µM (active)
CCCCCCCCCCCC[N+](C)(C)C | inactive | –
NC(=O)c1nc(-c2cccc(-c3cc(F)ccc3OCC(F)(F)C(F)(F)F)c2)n[nH]1 | – | 50 µM (active)
OC12N=C(c3ccccc3)SC1Cc1cc(Cl)ccc12 (centres undefined) | inactive | –

From PubChem BioAssay (EPA / NIEHS)
